Bioassay records as filed in PubChem.
The entries come from a sample that favours hits as a whole.
ERK EGF inh: inhibitors of EGF-stimulated ERK signaling pathway. HEK293-V1b, EGF-stimulated phospho-ERK AlphaScreen. Potency, µM (doses to about 11.5 µM), without a hit: at the top dose activity change, negative = inhibition, actives largely listed as inhibitors. 130,000 tested, 0.41% active. AID 1454;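 also: potency is read from the fitted curve at half-maximal effect; plate controls were stimulated vehicle wells for no effect and unstimulated vehicle basal for full effect; nearly all actives have a fitted effect of over 55% in size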
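Concentration-response of compounds against EGF-driven ERK phosphorylation in V1b-expressing HEK293 cells; 30 min preincubation, 5 min EGF, AlphaScreen detection; Normalized to DMSO basal and 25 nM EGF.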
ERK pERK EGF: confirmation of ERK pathway inhibitors under EGF stimulation. shares compounds with ERK EGF inh. HEK293 EGF-stimulated ERK phosphorylation, AlphaScreen. Potency, µM (series often up to 57.5 µM), without a hit: at the top dose activity change, negative = inhibition, actives largely listed as inhibitors. 60 tested, 60% active
cRaf kinase inh: blocks human c-Raf kinase activity | shares compounds with ERK EGF inh | c-Raf kinase inhibition, homogeneous biochemical assay | activity change, negative = inhibition, % at 76.9 µM | 70 tested, under 10 active | AID 1728
MEK inh: blocks human MEK1 kinase activity in ERK pathway follow-up; homogeneous MEK kinase activity assay, ERK pathway; AID 1732; shares compounds with ERK EGF inh; Potency, µM (titrated, usually from 76.9 µM), for inactives: at the top dose activity change, negative = inhibition, usual class: inhibitors; 70 tested, under 10 active
Target sequence (Q02750 whole entry, looked up): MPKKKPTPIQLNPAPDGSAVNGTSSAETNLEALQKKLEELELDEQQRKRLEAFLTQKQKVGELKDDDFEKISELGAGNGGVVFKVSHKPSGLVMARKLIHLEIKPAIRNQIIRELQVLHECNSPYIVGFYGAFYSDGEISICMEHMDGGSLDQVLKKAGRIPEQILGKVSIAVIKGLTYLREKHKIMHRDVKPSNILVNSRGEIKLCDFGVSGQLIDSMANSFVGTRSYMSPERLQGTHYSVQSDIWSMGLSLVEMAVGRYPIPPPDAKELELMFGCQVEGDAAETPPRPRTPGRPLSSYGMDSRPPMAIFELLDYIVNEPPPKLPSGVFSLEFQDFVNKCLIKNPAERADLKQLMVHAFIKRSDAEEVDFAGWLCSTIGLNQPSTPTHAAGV
* = called active by the depositor; ? = inconclusive; . = no result shown; [ ] = dose if it differs, or a comment. Calls follow the shape of the dose curve; as a rule, active = well fitted curve in the direction sought with a large enough effect; inconclusive = small, poorly fitted or top-dose-only effect, or another doubt; inactive = no such curve, though single readings can be large; an effect the other way counts as inactive or inconclusive.

SMILES	ERK EGF inh	others
Cc1ccc(-n2c(-c3ccccc3)c[n+]3c2CCc2ccccc2-3)c(C)c1	2.6%
Cc1ccc(C(=O)N/C(=C/c2ccco2)C(=O)O)cc1	-4.3%
CC(C)CNC(=O)NC(=O)COC(=O)Cn1cnc2ccccc2c1=O	-4.1%[57.5 µM]
COc1cc(/C=N/Nc2ccccc2[N+](=O)[O-])cc(OC)c1O	13.2%
CCOC(=O)c1cc(N)cc([N+](=O)[O-])c1	16.4%
CCc1cccc(C)c1NC(=S)N(CCCN1CCOCC1)Cc1cccnc1	6.5%
COc1ccc(NC(=O)Cn2ncc(Cl)c(Cl)c2=O)cc1S(=O)(=O)N1CCOCC1	-6.8%
OCC1NCC(O)C(O)C1O (configuration not stated)	7.3%
Cc1[nH]c2ccccc2c1N=Nc1ccc(F)cc1	2.1%
O=C1C=C(Nc2ccccc2)c2ccccc2C1=O	-2.7%
CCCN1C(=O)/C(=C2/C=Cc3ccccc3N2CC)SC1=S	5.62µM*	ERK pERK EGF=10µM*;cRaf kinase inh=-8.3;MEK inh=-2.1%
COc1cc2ncnc(Nc3cccc(Cl)c3)c2cc1OC	0.251µM*	ERK pERK EGF=0.199µM*;cRaf kinase inh=?;MEK inh=-14.9%
CNc1cccc2c1C(=O)c1ccccc1C2=O	10µM*	ERK pERK EGF=14.1µM*;cRaf kinase inh=-8.8;MEK inh=-19.1%
Fc1ccc(Nc2ncnc3sc4c(c23)CCC4)cc1	.	ERK pERK EGF=10µM*;cRaf kinase inh=?;MEK inh=-7.2%
Cc1cc(C)c(NC(=S)NCC2CCN(C(C)c3ccccc3)C2)c(C)c1 (configuration not stated)	-7.3%[57.5 µM]
Fc1ccc(Nc2ncnc3sc4c(c23)CCC4)cc1F	2.51µM*	ERK pERK EGF=8.91µM*;cRaf kinase inh=?;MEK inh=?
COC(=O)[C@@H]1C[C@@]2(O)[C@@H](O)[C@@H](O)[C@@H](O)C[C@H]2N1Cc1ccc(C(C)(C)C)cc1	-7.9%
Cc1nn(CC(=O)NCCc2ccccc2)c(C)c1[N+](=O)[O-]	-8.3%
Cc1occc1C(=O)N/N=C/c1ccccc1[N+](=O)[O-]	5.2%[57.5 µM]
N#CC(C#N)=C1C=CC=CN1/C(=C\c1ccco1)C(=O)c1ccc(Br)cc1	7.94µM*	ERK pERK EGF=15.8µM*;cRaf kinase inh=?;MEK inh=-23.2%
CCOC(=O)N/N=C/C=C/c1ccccc1[N+](=O)[O-]	9.4%
C=C[C@H]1CN2CC[C@@H]1C[C@H]2[C@@H](O)c1ccnc2ccc(OC)cc12	14.0%[25.7 µM]
CC(=O)[C@]1(O)CCC2C3CC(C)C4=CC(=O)C=CC4(C)[C@@]3(F)C(O)C[C@]21C (some centres not stated)	-2.9%
CCc1c(C)sc(NC(=S)Nc2nc(C)cc(C)n2)c1C(=O)OC	-1.5%
CCN1/C(=C2\OC(=S)N(C)C2=O)C=Cc2ccccc21	-2.4%
SMILES	ERK EGF inh	others
Nc1ccccc1SCc1ccccc1	7.3%
CCCCC/C=C\C/C=C\C/C=C\C/C=C\CCCC(=O)O[C@@H](CO)COCCCCCCCCCCCCCCCC	-12.0%
COc1ccc(N=C2C(=Nc3ccc(OC)cc3)N(c3ccc(N(C)C)cc3)C(=S)N2c2ccc(OC)cc2)cc1	.	ERK pERK EGF=-8.6%;cRaf kinase inh=-10.1;MEK inh=-9.3%
CN(C)C(CNc1ncnc2sc3c(c12)CCCCC3)c1ccco1 (configuration not stated)	-4.9%
CCOC(=O)c1ccc(NC(=O)Cn2c(-c3nonc3N)nc3ccccc32)cc1	-6.1%
Cc1c2cc(O)c(=O)cc-2oc2cc(O)c(O)cc12	1.0%[57.5 µM]
CCCCCCCC#Cc1ccccc1/C=N/S(=O)c1ccc(C)cc1 (configuration not stated)	0.4%
CC(=O)Nc1ccc(S(=O)(=O)N2c3ccccc3C(C)=CC2(C)C)cc1	1.5%
